AMA1-RON2 inh = inhibitors of Plasmodium falciparum AMA1-RON2 interaction. AlphaScreen AMA1-biotinylated RON2 peptide binding. Potency, µM (highest dose often 58.2 µM), for the others: at the top dose activity change, negative = inhibition, actives largely listed as inhibitors. 0.2% of 360,000 active. AID 720542;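 note: 0% = vehicle wells and -100% = peptide control; nearly all actives have a fitted effect of over 45% in size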
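AMA1 (3D7) with his tag at 25 nM final met compounds first, then biotinylated RON2 peptide at 25 nM; detection used donor plus acceptor beads, 10 µg/mL apiece, read by AlphaScreen after 30 min at room temperature.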
AmpC inh detg = blocks E. coli AmpC beta-lactamase in detergent assay | P00811 | AmpC hydrolysis of nitrocefin, absorbance 480 nm, 0.01% Triton | Potency, µM (top dose mostly 114 µM), for inactives: top-dose activity change, negative = inhibition, usual class: inhibitors | 0.041% of 370,000 active | AID 485294;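 note: 0% = no-compound wells and -100% = no-enzyme wells; nearly all actives have a fitted effect of over 25% in size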
Target sequence (P00811 whole entry, looked up): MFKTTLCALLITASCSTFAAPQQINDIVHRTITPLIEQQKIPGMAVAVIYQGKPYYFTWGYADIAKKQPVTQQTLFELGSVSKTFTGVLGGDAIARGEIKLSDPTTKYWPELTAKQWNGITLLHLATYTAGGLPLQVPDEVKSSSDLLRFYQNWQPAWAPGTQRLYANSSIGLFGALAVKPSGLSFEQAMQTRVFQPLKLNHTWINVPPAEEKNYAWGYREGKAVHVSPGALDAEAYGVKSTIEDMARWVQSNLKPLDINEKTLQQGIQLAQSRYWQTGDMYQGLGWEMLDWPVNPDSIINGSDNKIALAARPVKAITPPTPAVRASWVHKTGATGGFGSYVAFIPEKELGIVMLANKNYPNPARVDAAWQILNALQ
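AmpC (5.3 nM in the dispensed reagent) in 20 mM phosphate pH 7.0 with 0.01% (detergent screen) or 0.0001% Triton X-100 was preincubated with compounds for 15 min at room temperature. Nitrocefin was then added from an 800 uM solution, and hydrolysis was followed at 480 nm.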
AmpC no deterg = inhibitors of E. coli AmpC beta-lactamase without detergent | P00811 | AmpC nitrocefin hydrolysis, absorbance 480 nm, 0.0001% Triton | Potency, µM (series often up to 57.1 µM), without a hit: at the highest dose activity change, negative = inhibition, hits mostly inhibitors | 0.52% of 330,000 active | AID 485341;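 note: plate controls were no compound for no effect and no enzyme for full effect; nearly all actives have a fitted effect of over 20% in size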
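20 mM phosphate pH 7.0 + 0.01% (detergent screen) or 0.0001% Triton X-100; 5.3 nM AmpC reagent; cpd preinc 15 min RT; nitrocefin (800 uM stock) to start; A480 q20 s × 4 min; Activity was normalised to no-enzyme and no-compound control wells.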
NS1 inh = inhibitors of influenza NS1 protein function; Potency, µM (titrated, usually from 46.1 µM), for the others: at the highest dose activity, positive = more growth; 0.4% of 270,000 active; calls by dose curve; note: actives are rising curves; nearly all actives have a fitted effect of over 50% in size
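OD600 was taken as the measure of yeast growth restored by compound in an NS1-expressing S. cerevisiae strain. Cells had been washed out of glucose medium and diluted 1:100 into galactose -URA medium, pH 6.0.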
The depositor's hits bear a star; ? = inconclusive; / = no result given. An excerpt weighted towards active compounds, which were near 0.86% of everything screened. Unless noted, calls come from the whole dose curve; as a rule, active = well fitted curve in the direction sought with a large enough effect; inconclusive = small, poorly fitted or top-dose-only effect, or another doubt; inactive = no such curve, though single readings can be large; an effect the other way counts as inactive or inconclusive. Potency is the fitted concentration of half-maximal effect.

SMILES	AMA1-RON2 inh	AmpC inh detg	AmpC no deterg	NS1 inh
CCN(CC)C(=O)C1=C(C)N(Cc2ccc(OC)cc2)C(=O)C(CC(=O)NC(c2ccccc2)c2ccccc2)C1 (stereo not given)	-11.3%	/	/	/
O=C(N/N=C1\CC2CC=CC12)c1ccccc1Cl (stereo not given)	25.1%	6.0%	-15.9%	/
O=[N+]([O-])c1ccccc1N/N=C1\CC2CC=CC12 (stereo not given)	20µM*	6.4%	-33.7%	/
COc1cc(NC(=O)CN2C(=O)NC(C)(CCC(C)C)C2=O)cc(OC)c1 (stereo not given)	-18.6%	?	4.8%	-1.1%
COC(=O)c1sccc1S(=O)(=O)Nc1ccc(N2CCCCC2)cc1	14.1µM*	2.6%	-11.0%	-1.2%
COc1ccc(C(=O)/C=C/Nc2cc(C)on2)c(OC)c1	-2.8%	-7.9%	-2.8%	-37.8%
CC1(C(=O)NS(=O)(=O)C2CC2)CCN(C(=O)COCc2ccccc2)C1 (stereo not given)	11.1%	/	/	/
O=S1(=O)NC(c2ccccc2)CC(CC2CCCCC2)O1 (stereo not given)	0.9%	-9.3%	8.91µM*	-13.1%
COC(=O)c1ccc(=O)c2nc3/c(=C/O)c(O)cc(=O)c3[nH]c12	1.26µM*	?	-37.9%	0.9%
O=C(COC(=O)Cc1ccccc1)Nc1cc(S(=O)(=O)N2CCCCC2)ccc1Cl	-0.5%	0.0%	-22.6%	/
COc1ccc(NC2=NCC(Cc3ccc(Br)cc3)S2)cc1 (stereo not given)	17.8µM*	5.8%	-20.8%	-15.7%
COc1ccc(C(=O)/C=C/Nc2ccc([N+](=O)[O-])cc2C)c(OC)c1	1.3%	0.6%	1.26µM*	-2.3%
COc1ccc(N2CCN(c3ncnc4scc(-c5ccc(F)cc5)c34)CC2)cc1	12.6µM*	?	2.8%	-5.3%
Cc1ccc(NC(=O)CN2C(=O)S/C(=C/c3ccc(O)c([N+](=O)[O-])c3)C2=O)cc1C	-15.1%	50.1µM*	-48.7%	-5.0%
O=C(COC(=O)c1cc(=O)[nH]c2ccccc12)NCCc1ccccc1	0.2%	/	-21.6%	/
CCn1c(SCC(=O)Nc2sccc2C(N)=O)nnc1C1CC1	34.5%	?	-15.4%	/
Cc1cc(C)c2c(CC(=O)Nc3ccc(S(=O)(=O)N4CCCCC4)cc3)coc2c1	/	15.3%	/	/
O=C1c2ccccc2-c2onc3ccc(NCCCn4ccnc4)c1c23	23.8µM*	-0.1%	64.3%	-6.3%
Cc1cccc(CCNC(=O)C2CCN(S(=O)(=O)c3c(C)nn(C)c3C)CC2)c1	0.6%	?	34.9%	-10.5%
CC(C)NC(=O)[C@H]1N2C(=O)c3ccccc3C2SC1(C)C (stereo not given in full)	8.7%	-4.4%	-2.6%	0.9%
CCc1c(O)nc(SCC(=O)Nc2ccccc2)n(-c2ccccc2)c1=O	3.1%	?	-23.6%	?
CCOc1ccc(-c2nnc(-c3ccccc3)n2-c2ccccc2)cc1	-5.4%	0.6%	5.62µM*	3.7%
COC(=O)C1=CN(c2ccc(OC)cc2OC)C(N)=C(C#N)C1c1cccc([N+](=O)[O-])c1 (stereo not given)	0.9%	/	/	/
CCOc1ccccc1N1CC(C(=O)N(C)Cc2cccnc2)CC1=O (stereo not given)	1.8%	2.7%	-7.0%	2.3%
Cc1ccc(NC(=O)CSc2nc(O)c(Cc3ccccc3)c(=O)n2-c2ccccc2)cc1	5.6%	-7.5%	11.2µM*	?
SMILES	AMA1-RON2 inh	AmpC inh detg	AmpC no deterg	NS1 inh
Cn1c(C(=O)N2CCN(Cc3ccccc3)CC2)cc2c(=O)n(C)c3ccccc3c21	-9.0%	-10.7%	94.1%	-9.5%
COc1ccc(C(=O)/C=C/Nc2ccc([N+](=O)[O-])cc2C)cc1OC	8.6%	3.5%	2µM*	-3.1%
CC(=O)Nc1cc2c(cc1Br)OCCO2	-5.4%	-4.2%	-18.7%	5.6%
COc1ccc(Cl)cc1NC(=O)c1cnc2sccn2c1=O	-5.6%	?	3.55µM*	-5.6%
NS(=O)(=O)c1ccc(NCCCn2ccnc2)c([N+](=O)[O-])c1	-9.7%	-3.6%	-12.8%	7.9%
Cc1ccc(CCNC(=O)C2CCN(S(=O)(=O)c3c(C)nn(C)c3C)CC2)cc1	-7.8%	?	2.51µM*	-9.4%
CN(C)c1ccc(/C=C/C(=O)c2ccccc2O)cc1	14.1µM*	6.0%	-43.1%	/
CCOC(=O)C1(C(=O)OCC)NC(=O)CC1CC(C)C (stereo not given)	16.4%	/	/	/
O=C(CCN1C(=O)c2ccccc2C1=O)C1=NN[C@@H]2C(=O)N(c3ccc4c(c3)OCO4)C(=O)[C@H]12	9.0%	-6.6%	-22.8%	-4.7%
COc1ccc(OC)c(CNc2ccc([N+](=O)[O-])cc2C)c1	12.6µM*	3.1%	-30.0%	/
O=C1CCC/C(=N/NC(=O)c2ccc(NS(=O)(=O)c3cccs3)cc2)C1	29.2%	-2.6%	?	/
Cc1ccc(NC2=C(Cl)C(=O)OC2OC(=O)c2ccc(C)cc2)cc1 (stereo not given)	-18.3%	8.91µM*	-47.1%	/
O=C(NCCN1CCC(Cc2ccccc2)CC1)C1CCN(S(=O)(=O)N2CCC3(CC2)OCCO3)CC1	8.6%	3.7%	110.8%	/
O=C(NCCc1ccccc1)C1CCN(S(=O)(=O)N2CCC3(CC2)OCCO3)CC1	11.6%	-0.9%	0.562µM*	-4.1%
CCOc1ccc(NC(=O)c2cc3c(C)nc4ccccc4c3o2)cc1	0.0%	?	5.01µM*	1.2%
Cc1ccc(NC(=O)C2CCCN(c3nnc(-n4c(C)ccc4C)s3)C2)c(C)c1 (stereo not given)	/	15.5%	/	/
COc1ccc(-c2csc(Nc3ccc(S(N)(=O)=O)cc3)n2)cc1OC	-10.6%	-4.6%	15.8µM*	/
CC(C)Oc1cccc(C(=O)NC(=S)Nc2cccc(NC(=O)c3ccccc3Cl)c2)c1	35.9%	-18.9%	3.16µM*	23.3%
COC(=O)c1ccc(NC2=C(Cl)C(=O)OC2OC(=O)c2ccccc2)cc1 (stereo not given)	3.0%	10µM*	4.47µM*	/
Brc1ccc(CNc2cc3c(cc2Br)OCCO3)cc1	12.6µM*	9.8%	-8.3%	/
CCCOC(=O)C1C2C=CC3(CN(c4ccc(Cl)c(F)c4)C(=O)C13)O2 (stereo not given)	8.7%	5.2%	7.08µM*	-2.8%
CCC12CN3CC(C)(CN(C1)C3c1c[nH]c3ccc(OC)cc13)C2=O (stereo not given)	/	-9.5%	/	/
Cc1ccccc1OCC(=O)OCC(=O)Nc1cc(S(=O)(=O)N2CCCCC2)ccc1Cl	-4.5%	?	31.6µM*	/
O=C1C(c2ccccc2)=C(N2CC2)c2ccccc21	28.2µM*	?	-13.2%	-45.0%
O=C(NCCC1=CCCCC1)c1[nH]c(C(F)(F)F)nc1-c1ccccc1	59.5%	/	/	/
COc1cccc(NC2=C(Cl)C(=O)OC2OC(=O)c2ccco2)c1 (stereo not given)	-5.6%	-1.0%	-37.9%	/
O=C(c1ccc(Cl)cc1)N1CCC(c2nc3ccccc3o2)CC1	/	-3.3%	/	/
Cc1ccc(NC(=O)CN2CCOCC2)c(Br)c1	8.2%	-13.7%	-5.1%	-5.4%
Nc1cc(-c2ccc(Cl)cc2)nn1S(=O)(=O)c1cccc2nsnc12	-25.8%	-14.8%	22.4µM*	18.1%
